Measurements as given in PubChem BioAssay (EPA / NIEHS).
Active and inactive are the calls of the source. The calls were made as follows: active = hit-call score of the fitted dose curve at least 0.9, where 1 is the maximum; inactive = score below 0.9.

Test: APR_HepG2_NuclearSize_1hr: Apredica 1-hour HepG2 Assay for Nuclear Size (AID 2282670)
Settings: high-content imaging, actives raise or lower the signal
Experimental: APR_HepG2_1hr is a cell-based, multiplexed-readout assay that uses HepG2, a human liver cell line, with measurements taken at 1 hour after chemical dosing in a 384-well plate.APR_HepG2_NuclearSize_1hr is one of 10 assay component(s) measured or calculated from the APR_HepG2_1hr assay. It is designed to make measurements of cell phenotype, a form of morphology reporter, as detected with fluorescence intensity signals by HCS Fluorescent Imaging technology.Data from the assay component APR_HepG2_NuclearSize_1hr was analyzed into 1 assay endpoint. This assay endpoint, APR_HepG2_NuclearSize_1hr, was analyzed with bidirectional fitting relative to DMSO as the negative control and baseline of activity. Using a type of morphology reporter, measures of all nuclear dna for gain or loss-of-signal activity can be used to understand the signaling at the nuclear-level. Furthermore, this assay endpoint can be referred to as a primary readout, because this assay has produced multiple assay endpoints where this one serves a signaling function. To generalize the intended target to other relatable targets, this assay endpoint is annotated to the cell morphology intended target family, where the subfamily is organelle conformation.
Cells were treated with dimethyl sulfoxide (DMSO) as a solvent control at a final concentration of 0.5% v/v or with compounds in DMSO with a resulting final DMSO concentration of 0.5% v/v. Compound treatment was done at concentrations of 0.39, 0.78, 1.56, 3.12, 6.24, 12.5, 25, 50, 100, and 200 uM in duplicate on each plate. Cells were treated with compounds for 1, 24, or 72 hr. Carbonyl […] m-chloro-phenylhydrazone (CCCP) and taxol were used as positive controls for mitochondrial function and cytoskeletal stability, respectively; DMSO served as the negative control for this experiment. Cells were fixed by the direct addition of 50 uL formaldehyde in Hank's Balanced Salt Solution (HBSS) to a final concentration of 3.7%. After incubation in the fixation medium for 30 min at room temperature (293-298 K), cells were rinsed twice with HBSS and treated with cell permeabilization buffer (16 uL of 0.5% Triton X-100) for 10 min at room temperature (293-298 K) before labeling. For mitochondrial membrane potential and mitochondrial measurements, pre-fixed cells were incubated with 50 uL of MitoTracker Red CMXRos (Invitrogen) at a concentration of 250 nM for 30 min before fixation. In the remaining cases, post-fixed cells were labeled by incubation with a multiplexed mixture of primary antibodies in HBSS for 60 min at room temperature (293-298 K) to detect immunoreactivity of c-Jun (1:500), phospho-histone H3 (1:100), phospho-histone H2A.x (1:200), p53 (1:400), alpha-tubulin (1:200) and Hoechst 33342 (2 ug/mL). Cells were labeled for multiplexed imaging on two separate plates: a) Hoechst 33342, MitoTracker Red, phospho-histone H3, and alpha-tubulin, and b) Hoechst 33342, phospho-histone H2A.x, and c-Jun. A final rinse with HBSS (50 uL) was performed before analysis. The primary and secondary antibodies for the proteins were phospho-histone H3 (rabbit anti-phospho-histone H3 and FITC-donkey anti-rabbit IgG), phospho-histone H2A.x (mouse anti-phospho-histone H2A.x and FITC-donkey anti-mouse IgG), c-Jun (rabbit anti-phospho-c-Jun and Cy3-donkey anti-rabbit IgG), p53 (sheep anti-p53 and Cy5-donkey anti-sheep IgG), alpha-tubulin (mouse anti-alpha-tubulin and Cy5-donkey anti-mouse IgG). These antibodies are available as the CellCiphr HepG2 assay kit (Millipore).Digital images of each well were captured using a Cellomics ArrayScan VTI (Thermo Scientific Cellomics) (0.8 NA objective, 0.63x optical coupler, and XF-93 filter set) at 20x magnification. The images were acquired using the autofocus feature of the ArrayScan instrument, which entails the following steps. First, the camera focuses on channel 1 (Hoechst 33342), where nuclei are identified. Second, a Z offset of 1 um is used for capturing mitochondria (MitoTracker Red). […]

SMILES	outcome
O=S1OCC2C(CO1)C1(Cl)C(Cl)=C(Cl)C2(Cl)C1(Cl)Cl (stereo not given)	inactive
CC1(C)C(C=C(Cl)Cl)C1C(=O)OC(C#N)c1ccc(F)c(Oc2ccccc2)c1 (stereo not given)	inactive
O=C(NC(=O)c1c(F)cccc1F)Nc1ccc(OC(F)(F)C(F)OC(F)(F)F)c(Cl)c1 (stereo not given)	inactive
CCCN(CCOc1c(Cl)cc(Cl)cc1Cl)C(=O)n1ccnc1	inactive
CCC(C)(C)C(=O)OC1=C(c2ccc(Cl)cc2Cl)C(=O)OC12CCCCC2	inactive
CC1(c2ccc(Oc3ccccc3)cc2)OC(=O)N(Nc2ccccc2)C1=O (stereo not given)	inactive
O=S(=O)(O)C(F)(F)C(F)(F)C(F)(F)C(F)(F)C(F)(F)C(F)(F)C(F)(F)C(F)(F)F	inactive
CC(C)(C)C(O)C(Oc1ccc(Cl)cc1)n1cncn1 (stereo not given)	inactive
ClC1C(Cl)C(Cl)C(Cl)C(Cl)C1Cl (stereo not given)	inactive
O=C(O)COc1ccc(Cl)cc1Cl	inactive
CCC(C)Nc1c([N+](=O)[O-])cc(C(C)(C)C)cc1[N+](=O)[O-] (stereo not given)	inactive
Cc1[nH]c(=O)n(C(C)(C)C)c(=O)c1Cl	inactive
CN1CSC(=S)N(C)C1	inactive
C[C@H]1[C@H](c2ccc(Cl)cc2)SC(=O)N1C(=O)NC1CCCCC1	inactive
O=[N+]([O-])/N=C1\NCCN1Cc1ccc(Cl)nc1	inactive
C#CCN1C(=O)COc2cc(F)c(N3C(=O)C4=C(CCCC4)C3=O)cc21	inactive
CCc1ccc(C(=O)NN(C(=O)c2cc(C)cc(C)c2)C(C)(C)C)cc1	inactive
N#CN	inactive
CNC(=O)CSP(=S)(OC)OC	inactive
CC(C)(C)C(O)/C(=C\c1ccc(Cl)cc1Cl)n1cncn1 (stereo not given)	inactive

SMILES	outcome
Clc1ccccc1-c1nnc(-c2ccccc2Cl)nn1	inactive
CC(C)OC(=O)Nc1cccc(Cl)c1	inactive
CCOC1Oc2ccc(OS(C)(=O)=O)cc2C1(C)C (stereo not given)	inactive
CCS(=O)(=O)c1cccnc1S(=O)(=O)NC(=O)Nc1nc(OC)cc(OC)n1	inactive
Cc1cc(C)nc(NC(=O)NS(=O)(=O)c2ccccc2C(=O)OC2COC2)n1	inactive
CCC(C)(NC(=O)c1cc(Cl)c(C)c(Cl)c1)C(=O)CCl (stereo not given)	inactive
COC(=O)c1ccccc1CS(=O)(=O)NC(=O)Nc1nc(OC)cc(OC)n1	inactive
O=C(O)C(F)(F)C(F)(F)C(F)(F)C(F)(F)C(F)(F)C(F)(F)C(F)(F)F	inactive
COC(=O)c1ccccc1S(=O)(=O)NC(=O)N(C)c1nc(C)nc(OC)n1	inactive
O=C(O)CCCOc1ccc(Cl)cc1Cl	inactive
CNC(=O)Oc1cccc(N=CN(C)C)c1	inactive
CNC(=O)/C=C(\C)OP(=O)(OC)OC	inactive
CCCN(CCC)c1c([N+](=O)[O-])cc(C(F)(F)F)cc1[N+](=O)[O-]	inactive
CC(C)N(C(=O)COc1nnc(C(F)(F)F)s1)c1ccc(F)cc1	inactive
O=C1c2ccccc2C(=O)N1SC(Cl)(Cl)Cl	inactive
O=[N+]([O-])c1c(Cl)c(Cl)c(Cl)c(Cl)c1Cl	inactive
COP(=S)(OC)Oc1ccc([N+](=O)[O-])cc1	inactive
CC[C@H](C)[C@H]1O[C@]2(C=C[C@@H]1C)C[C@@H]1C[C@@H](C/C=C(\C)[C@@H](O[C@H]3C[C@H](OC)[C@@H](O[C@H]4C[C@H](OC)[C@@H](O)[C@H](C)O4)[C@H](C)O3)[C@@H](C)/C=C/C=C3\CO[C@@H]4[C@H](O)C(C)=C[C@@H](C(=O)O1)[C@]34O)O2 (tested in a mixture with another compound)	inactive
[2H]C1([2H])[n+]2ccccc2-c2cccc[n+]2C1([2H])[2H]	inactive
CCOCN(C(=O)CCl)c1c(C)cccc1CC	inactive
